Results filed as inconclusive are left out. Values without a mark were called inactive. Calls of active or inactive are those of the source. Calls follow the shape of the dose curve; as a rule, active = well fitted inhibition curve with a large enough effect; inconclusive = small, poorly fitted or top-dose-only effect; inactive = no such curve, though single readings can be large or run the other way.
test: Primary qHTS for small molecule stabilizers of the endoplasmic reticulum resident proteome: Secreted ER Calcium Modulated Protein (SERCaMP) assay (AID 1508630); conditions: SH-SY5Y GLuc-SERCaMP (Gaussia luciferase released on ER calcium loss) secretion, thapsigargin, luminescence; series mostly up to 38.4 µM; activity change, negative = inhibition: at the top concentration
Source text: Assay Provider: Brandon K. Harvey Ph.D.
National Institute on Drug Abuse, National Institutes of Health, Baltimore, MD
Endoplasmic reticulum (ER) dysregulation is associated with human pathologies including neurodegenerative, cardiovascular, muscular, and diabetic conditions. Maintenance of ER calcium is critical for functions of the ER and its depletion can lead to loss of ER resident proteins, in a process termed exodosis. Therapeutic compounds capable of attenuating the redistribution of ER proteins under pathological conditions may slow or stop disease progression. To identify such compounds, we performed a quantitative high-throughput screen (qHTS) using the SERCaMP assay, which monitors secretion of ER resident proteins triggered by calcium depletion.
SERCaMP was initially developed as a reporter of ER calcium homeostasis using a Gaussia luciferase with a modified signal peptide and carboxy-terminus (GLuc-SERCaMP), modifications that confer secretion of the reporter in response to ER calcium depletion (Henderson et al., 2014). The assay was used to screen 9,501 compounds, including a collection of drugs approved by the FDA (US), EMA (EU), NHI (Japan), and HC (Canada) regulatory agencies (Huang et al., 2011). Since the SERCaMP reporter reflects the exodosis phenomenon (Trychta et al., 2018a), compounds identified in the screen have the potential to prevent exodosis by different mechanisms such as stabilizing ER calcium or augmenting ERS retrieval.
1. Henderson, M.J., Wires, E.S., Trychta, K.A., Richie, C.T., and Harvey, B.K. (2014). SERCaMP: a carboxy-terminal protein modification that enables monitoring of ER calcium homeostasis. Mol Biol Cell 25, 2828-2839.
2. Huang, R., Southall, N., Wang, Y., Yasgar, A., Shinn, P., Jadhav, A., Nguyen, D.T., and Austin, C.P. (2011). The NCGC pharmaceutical collection: a comprehensive resource of clinically approved drugs enabling repurposing and chemical genomics. Sci Transl Med 3, 80ps16.
3. Trychta, K.A., Back, S., Henderson, M.J., and Harvey, B.K. (2018a). KDEL Receptors Are Differentially Regulated to Maintain the ER Proteome under Calcium Deficiency. Cell Rep 25, 1829-1840 e1826.
SEQUENCE No. (1, 2, 3, etc.); […] (e.g., Cells, Incubation, Reagent, etc.); VALUE and DESCRIPTION.
1; Reagent; 5 uL; 1000 SH-SY5Y cells per wells
3; Compound; 23 nL; Control inhibitor / compound library
5; Reagent; 100 nM; Thapsigargin
7; Reagent; 1 uL; 0.5x coelenterazine
8; Detection; Luminescence; ViewLux imaging system
NOTES (numbers refer to sequence above)
1; SH-SY5Y human neuroblastoma cells stably expressing GLuc-SERCaMP (SH-SY5Y-GLuc-ASARTDL) cells were seeded in 1,536 well white tissue culture treated plates (Corning, Cat# 7464) in DMEM-high glucose-sodium pyruvate (ThermoFisher Scientific, Cat #10569) supplemented with 10% bovine growth serum (Hyclone), 10 U/ml penicillin (Gibco), 10 ug/ml streptomycin (Gibco), and 20 mM HEPES.
2; Assay plates were incubated for 5 hour at 37C in a humidified incubator containing 5% CO2.
3; qHTS libraries (23 nl, final concentrations of 1.53 uM, 7.67 uM, 38.3 uM) or controls (neutral control: DMSO, positive control: dantrolene) were added using a Kalypsis pin-tool Robotic System equipped with 1536 pinheads.
4; Cells were then incubated for 16 hours at 37C, 5% CO2.
5; Thapsigargin was added at 100 nM to deplete ER calcium stores.
6; Cells were incubated for 4 hour (37 °C, 5% CO2)
7; Gaussia luciferase in the medium was measured by adding 1 ul of 0.5x coelenterazine (final concentration 0.07x) prepared in Gaussia Luciferase Glow Assay Buffer (Pierce), without addition of the Cell Lysis Buffer Reagent.
8; Luminescence was measured using a ViewLux […] CCD imaging system (Perkin Elmer) equipped with clear filters. […] The same controls were also used for the calculation of the Z' factor, a measure of assay quality control, as previously described (Zhang et al., 1999). […]
% is scaled to controls: 0 for no effect and ±100 for the full control effect.

Row | SMILES | activity change, negative = inhibition | Potency
1 | C/C(=C(\CCOP(=O)(O)O)SC(=O)c1ccccc1)N(C=O)Cc1cnc(C)nc1N | -22.1% [at 3.88 µM] | –
2 | CNC(=O)Oc1ccc2c(c1)[C@]1(C)CCN(C)[C@@H]1N2C | 22.2% | –
3 | OCCN1CCN(CCCN2c3ccccc3Sc3ccc(Cl)cc32)CC1 | -19.7% | –
4 | CC(=O)NC(Cc1ccccc1)C(=O)O (stereo not given) | -16% | –
5 | O=C1Nc2ccc(Cl)cc2[C@@](C#CC2CC2)(C(F)(F)F)O1 | 3.34% | –
6 | C[C@@H]1CN(c2c(F)c(F)c3c(=O)c(C(=O)O)cn(C4CC4)c3c2F)C[C@H](C)N1 | -34.1% [at 21.6 µM] | –
7 | CC[C@H]1CN2CCc3cc(OC)c(OC)cc3[C@@H]2C[C@@H]1C[C@H]1NCCc2cc(OC)c(OC)cc21 | – | inactive
8 | CC(C)C(=O)c1c(C(C)C)nn2ccccc12 | – | inactive
9 | CC(O)COc1ccccc1 (stereo not given) | -25% | –
10 | CCN(CC)CCNC(=O)c1cc(Cl)c(N)cc1OC | – | inactive
11 | CCCCOc1cc(C(=O)OCCN(CC)CC)ccc1N | -8.57% | –
12 | O=c1[nH]cnc2c1ncn2[C@@H]1O[C@H](CO)[C@@H](O)[C@H]1O | -26.6% | –
13 | OCC(O)CN1CCN(c2ccccc2)CC1 (stereo not given) | 6.77% | –
14 | NC(=O)NNc1ccccc1 | -29.3% | –
15 | Nc1ccc(S(=O)(=O)Nc2ccccc2)cc1 | -15.5% | –
16 | CCOC(CN1CCN(CC(C)C(=O)c2ccccc2)CC1)c1ccccc1 (stereo not given) | -22% [at 21.6 µM] | –
17 | CCC(=O)c1ccc(O)cc1 | 0.42% | –
18 | C[C@H](NC(CCc1ccccc1)C(=O)O)C(=O)N1CCC[C@H]1C(=O)O (stereo not given in full) | 28.6% | –
19 | NCCNCCNCCNCCN | -1.31% [at 7.35 µM] | –
20 | c1ccc2c(CC3=NCCN3)cccc2c1 | – | inactive

Row | SMILES | activity change, negative = inhibition | Potency
21 | O=S(=O)(O)c1cc(I)c(O)c2ncccc12 | -16% | –
22 | [O-][n+]1cccc(CO)c1 | -21.2% | –
23 | CC(C)NC[C@H](O)c1ccc(O)c(O)c1 | -25.7% | –
24 | CC1=C(/C=C/C(C)=C/C=C/C(C)=C/C(=O)O)C(C)(C)CCC1 | – | inactive
25 | O=C(O)c1ccccn1 | -14.5% | –
26 | CC(=O)OCC(=O)[C@@]1(O)CC[C@H]2[C@@H]3CCC4=CC(=O)CC[C@]4(C)[C@H]3C(=O)C[C@@]21C | – | inactive
27 | CC(=O)O[C@@]12CO[C@@H]1C[C@H](O)[C@@]1(C)C(=O)[C@H](O)C3=C(C)[C@@H](OC(=O)[C@H](O)[C@@H](NC(=O)OC(C)(C)C)c4ccccc4)C[C@@](O)([C@@H](OC(=O)c4ccccc4)[C@H]21)C3(C)C | 25.5% | –
28 | Cc1c(Cl)cccc1Nc1ccccc1C(=O)O | -8.3% | –
29 | N=c1c[n+](N2CCOCC2)[n-]o1 | -29.6% | –
30 | C[C@H]1O[C@H](O[C@H]2[C@H](O)[C@@H](O)[C@@H](O[C@H]3[C@H](O)[C@@H](O)[C@H](O)O[C@@H]3CO)O[C@@H]2CO)[C@H](O)[C@@H](O)[C@@H]1N[C@H]1C=C(CO)[C@@H](O)[C@H](O)[C@H]1O | -15.4% | –
31 | COc1ccc(Cl)cc1C(=O)NCCc1ccc(S(=O)(=O)NC(=O)NC2CCCCC2)cc1 | – | inactive
32 | Oc1cccc(O)c1 | -10.8% | –
33 | COC(=O)[C@H]1[C@H]2C[C@@H]3c4[nH]c5cc(OC)ccc5c4CCN3C[C@H]2C[C@@H](OC(=O)COc2ccc(OC)cc2)[C@@H]1OC | -28.7% | –
34 | CCCCCCCCCCCCCCCCCCOCC(O)CO (stereo not given) | -27.3% | –
35 | O=C(Oc1ccccc1C(=O)O)c1ccccc1O | -16.2% | –
36 | CC(=O)Nc1ccc(/C=N/NC(N)=S)cc1 | -21.9% | –
37 | NC(N)=NCCC[C@H](N)C(=O)O | – | inactive
38 | CCCCN1CCCC[C@H]1C(=O)Nc1c(C)cccc1C | -10.1% | –
39 | NS(=O)(=O)c1cc2c(cc1Cl)NC(CSCc1ccccc1)=NS2(=O)=O | -4.64% | –
40 | CCN(CC)CCCC(C)Nc1c2ccc(Cl)cc2nc2ccc(OC)cc12 (stereo not given) | – | inactive

— PubChem BioAssay (NCATS)
